Shown are actives, neighbours in structure and some others; about 6% of the full set was active somewhere.
D1 ag – Allosteric Agonists of the Human D1 Dopamine Receptor: qHTS. D(1A) dopamine receptor (Homo sapiens), P21728. HEK293 T-REx D1 cells, calcium flux, agonist mode. activation, % at 2 µM. actives 1% (n = 360,000); in the data active means activation above about 30%; further: 0% is about no effect
Target sequence (P21728 whole entry, looked up): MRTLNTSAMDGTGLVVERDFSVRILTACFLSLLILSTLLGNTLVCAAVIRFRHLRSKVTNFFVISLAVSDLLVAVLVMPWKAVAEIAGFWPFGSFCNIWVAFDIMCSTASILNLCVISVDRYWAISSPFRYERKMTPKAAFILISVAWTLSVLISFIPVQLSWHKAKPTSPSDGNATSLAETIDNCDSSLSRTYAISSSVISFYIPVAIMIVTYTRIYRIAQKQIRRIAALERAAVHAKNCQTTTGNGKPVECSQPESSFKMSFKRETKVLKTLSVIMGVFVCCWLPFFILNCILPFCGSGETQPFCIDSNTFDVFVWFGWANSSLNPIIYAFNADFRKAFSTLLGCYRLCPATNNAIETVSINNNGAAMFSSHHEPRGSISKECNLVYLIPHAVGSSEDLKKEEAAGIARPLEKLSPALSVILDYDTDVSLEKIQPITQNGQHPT
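Agonism was scored from calcium flux recorded over 180 s (1 read/s) after pintool compound addition, following a 10-cycle baseline. Cells were inducible force-coupled HEK293 TREx D1, plated overnight at 30 C and loaded with no-wash calcium dye.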
D1 PAM – Potentiators of Human D1 Dopamine Receptor: qHTS; D(1A) dopamine receptor (Homo sapiens), P21728; actives 0.036% (n = 360,000); HEK293 TREx D1 cells, calcium flux, dopamine EC20 potentiation; AID 504651, 2011; potentiation, % at 10 µM; in the data active means potentiation above about 30%; further: 0% is about no effect
Chronic BCR inh – qHTS Assay to Find Inhibitors of Chronic Active B-Cell Receptor Signaling; ABC-DLBCL IkBa-CBG/CBR reporter, luminescence ratio, 4 h; Potency, µM (titrated, usually from 46.1 µM), for inactives: at the highest dose activity change, negative = inhibition, most hits filed as inhibitors; actives 0.05% (n = 340,000); AID 493014, 2011; active means well fitted inhibition curve with a large enough effect in the signal ratio, with a control signal flat, not every such curve was filed as active; inconclusive means small, poorly fitted or top-dose-only effect, or effect the other way, or a change in a side signal; the % refers to the signal ratio;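 further: potency means the concentration at half of the fitted maximal effect; plate controls were basal doxycycline-induced cells for no effect and cells given 10 µM MG132 for full effect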
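Concentration-response series (up to 46 uM) were applied to TMD8 dual-reporter cells for 4 h at 37C with doxycycline. Green/red ratio, after filter-overlap correction, defined %Activity; red signal alone was normalised to basal cells and zero luminescence.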
DRD3 agonist – qHTS of D3 Dopamine Receptor Agonist: qHTS; D(3) dopamine receptor (Homo sapiens), P35462; actives 0.58% (n = 410,000); max activation, %; D3R DiscoveRx beta-arrestin cells, luminescence, 90 min; AID 652048, 2013; in the data active means max activation above about 30%; further: 0% is about no effect
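Cells at 1500/well, incubated overnight, then treated with pinned compounds (dopamine as control) for 90 min at 37 degrees C. DiscoveRx reagent added for 30 - 60 minutes at room temperature; luminescence read.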
D3 antag – qHTS of D3 Dopamine Receptor Antagonist: qHTS. D(3) dopamine receptor (Homo sapiens), P35462. D3R cells, DiscoveRx beta-arrestin luminescence, antagonist mode; stronger effect = lower value. max response, negative = inhibition, %. actives 2.5% (n = 360,000). AID 652054, 2013; in the data active means max response below about -50%; inconclusive means no clear call, values can overlap the other calls; further: on the % scale 0 is the no-effect control and ±100 the full control effect
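Cells plated overnight at 1500 cells/well, then exposed to library compounds with dopamine controls for 90 minutes at 37 degrees C. DiscoveRx reagent added for 30–60 minutes at room temperature; luminescence read, quantitative HTS format.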
D1 antag – Antagonist of Human D 1 Dopamine Receptor: qHTS; D(1A) dopamine receptor (Homo sapiens), P21728; AID 504652, 2011; HEK293 TREx D1 cells, calcium flux, dopamine EC80; stronger effect = lower value; actives 3.2% (n = 360,000); activity change, negative = inhibition, % at 10 µM; in the data active means activity change below about -30%; further: on the % scale 0 is the no-effect control and ±100 the full control effect
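Cells carrying a force-coupled, tetracycline-inducible human D1 receptor report calcium flux. Each well gets a 10 s baseline, compound with 180 s monitoring, then an EC80 dopamine stimulus with a second 180 s kinetic read.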
* hit, by the source's call.

What do the screens show for `COc1ccccc1Nc1nc(N)nc(CN2CCCCC2)n1`?
D1 ag: 3; D1 PAM: -2; Chronic BCR inh: 12%; DRD3 agonist: 3; D3 antag: -17; D1 antag: 1

Results for Cc1oc(-c2cccc(Cl)c2)nc1CS(=O)(=O)CC(=O)NCCN1CCOCC1 ?
D1 ag: 2; D1 PAM: -1; Chronic BCR inh: 8%; DRD3 agonist: 4; D3 antag: 23; D1 antag: -33*

What do the screens show for `N#Cc1c(N)nc2c3c(sc(=N)c2c1N)NC(=O)CC3c1ccccc1` (centres undefined)?
D1 ag: -1; D1 PAM: -3; Chronic BCR inh: inconclusive; DRD3 agonist: -2; D3 antag: 8; D1 antag: -35*

What do the screens show for `CCn1c(=O)cc(OCC(=O)Nc2cc(OC)c(OC)c(OC)c2)c2ccccc21`?
D1 ag: 4; D1 PAM: -1; DRD3 agonist: 3; D1 antag: -3

Results for O=C(Cc1ccccc1)Nc1cccc(-c2nc3cccnc3s2)c1 ?
D1 ag: -1; D1 PAM: -2; DRD3 agonist: 78*; D1 antag: -2

Results for CCC1CCCCN1C(=O)CCCOc1ccccc1 (centres undefined) ?
D1 ag: 6; D1 PAM: -7; Chronic BCR inh: 19%; DRD3 agonist: 1; D3 antag: 1; D1 antag: -27

How did CCC(=O)Nc1cccc(NC(=O)c2ccccc2Cl)c1 do in these assays?
D1 ag: 2; D1 PAM: -4; Chronic BCR inh: -18%; DRD3 agonist: 4; D3 antag: -9; D1 antag: 2

Results for CCCCN(C(=O)c1oc2ccc(OCC)cc2c1C)c1c(N)n(CC(C)C)c(=O)[nH]c1=O ?
D1 ag: 0; D1 PAM: -16; Chronic BCR inh: 22%; DRD3 agonist: 2; D3 antag: 2; D1 antag: -32*

How did CCOC(=O)c1c(C)oc2nc(C)nc(NCc3ccccc3OC)c12 do in these assays?
D1 ag: 2; D1 PAM: -5; DRD3 agonist: 12; D1 antag: -37*

Results for Cc1cc2oc(C(=O)Nc3c(C(=O)Nc4ccccc4)oc4ccccc34)cc(=O)c2cc1C ?
D1 ag: 3; D1 PAM: -1; DRD3 agonist: -6; D1 antag: -43*

Results for CCOc1c(OC(C)=O)ccc(/C=C/c2ccc3cccc(OC(C)=O)c3n2)c1[N+](=O)[O-] ?
D1 ag: 2; D1 PAM: -8; Chronic BCR inh: inconclusive; DRD3 agonist: 0; D3 antag: 0; D1 antag: -25

What do the screens show for `CC(C)CC1(C)NC(=O)N(CC(=O)Nc2ccc3c(c2)CCC3)C1=O` (centres undefined)?
D1 ag: 2; D1 PAM: 2; Chronic BCR inh: -18%; DRD3 agonist: -7; D3 antag: -55*; D1 antag: -3

Results for CCOCCc1nn2c(=O)cc(COC(=O)c3ccc(NC(=O)C4CCCCC4)cc3)nc2s1 ?
D1 ag: 0; D1 PAM: 1; DRD3 agonist: 1; D1 antag: 4

What do the screens show for `CC1CCC(NC(=O)Cn2c(=O)oc3ccccc32)CC1` (centres undefined)?
D1 ag: 3; D1 PAM: -1; Chronic BCR inh: 7%; DRD3 agonist: -8; D3 antag: -51*; D1 antag: 24

What do the screens show for `Cc1ccccc1OCC(=O)OCC(=O)N1CCCc2ccccc21`?
D1 ag: 3; D1 PAM: -5; Chronic BCR inh: inconclusive; DRD3 agonist: 15; D3 antag: -1; D1 antag: 30

Results for O=C(NCc1ccccc1)C(c1ccc(C(F)(F)F)cc1)n1c(=O)c(-c2cc3ccccc3[nH]2)nc2ccccc21 (centres undefined) ?
DRD3 agonist: 5; D3 antag: 32

How did O=C(CSc1nc(NS(=O)(=O)c2ccccc2)cc(=O)[nH]1)Nc1ccc(Cl)cc1 do in these assays?
D1 ag: 3; D1 PAM: -4; Chronic BCR inh: inconclusive; DRD3 agonist: -3; D3 antag: -17; D1 antag: -14

How did O=C(NC1CCN(Cc2ccccc2)CC1)c1ccc(Cl)cc1Cl do in these assays?
D1 ag: 7; D1 PAM: -6; Chronic BCR inh: 0%; DRD3 agonist: -21; D3 antag: inconclusive; D1 antag: -15

Results for COc1cccc(-c2nc(-c3ccc(-c4ccccc4)nc3OC)no2)c1 ?
D1 ag: 5; D1 PAM: -4; DRD3 agonist: -2; D1 antag: 0

How did C[C@@H]1CN([C@@H](C)CO)C(=O)c2cc(Br)cnc2O[C@H]1CN(C)Cc1cccnc1 do in these assays?
DRD3 agonist: 8; D3 antag: 23

Results for Cc1ccc2oc(-c3cccc(NC(=O)c4ccc(N5CCC(C)CC5)c([N+](=O)[O-])c4)c3)nc2c1 ?
D1 ag: 0; D1 PAM: -2; DRD3 agonist: -14; D1 antag: -3

How did COc1nsnc1N1CCOCC1 do in these assays?
D1 ag: 1; D1 PAM: 3; Chronic BCR inh: -4%; DRD3 agonist: 0; D3 antag: 14; D1 antag: 10

How did C=CCN=c1scc(-c2ccc(F)cc2)n1/N=C/c1ccccn1 do in these assays?
D1 ag: 1; D1 PAM: -2; Chronic BCR inh: 0%; DRD3 agonist: 17; D3 antag: 4; D1 antag: -8

Results for COc1ccc(COC[B-](F)(F)F)cc1 ?
DRD3 agonist: 5; D3 antag: 4

Results for O=C(Cc1ccc(Cl)cc1)NNC(=S)NC(=O)c1cccs1 ?
D1 ag: 47*; D1 PAM: -5; Chronic BCR inh: inconclusive; DRD3 agonist: 6; D3 antag: 7; D1 antag: 4

How did CC(=O)C(N=Nc1ccccc1)(Sc1nnc(-c2ccccc2)n1-c1ccccc1)C(C)=O do in these assays?
D1 ag: 8; D1 PAM: 1; Chronic BCR inh: inconclusive; DRD3 agonist: -19; D3 antag: -14; D1 antag: -32*

Results for CC(C)CNC(=O)C1(C)CCCN1C(=O)C(C)(C)Oc1ccc(Cl)cc1 (centres undefined) ?
DRD3 agonist: -21; D3 antag: -100*

How did COc1ccc(CCNC(=O)CCn2c(=O)c3ccccc3n(CC(=O)Nc3cccc(C)c3)c2=O)cc1OC do in these assays?
D1 ag: 0; D1 PAM: 0; DRD3 agonist: 5; D1 antag: -7

Results for Oc1c(C=C2N=c3ccccc3=N2)sc(=S)n1-c1ccccc1 ?
D1 ag: 8; D1 PAM: -6; Chronic BCR inh: -11%; DRD3 agonist: -6; D3 antag: -2; D1 antag: -3
